Test results from the supplement of paper PMC10849652.
Targets with a hit are over-represented here; the source holds about 7,900 in all. About 0.6% of all pairs of compound and target were hits. Values without a mark were called inactive.

Assays:
Assay in all cases: log2 fold change, soluble protein after heating vs DMSO (PISA); higher = thermal stabilisation; K562 cells, 10 uM, 30 min; active = over 0.2 and 3.5 SD of the protein, either way, in both replicates (recomputed)
[1] = compound: COC1=CC=C(C=C1)CN2C=CC3=C2C=C(C=C3)C(=O)NO
Summary of the method: (§1)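 Soluble protein was defined as the supernatant after 21,000xg for 90 min. It came from K562 cells at 2×10^6 cells/mL given 10 μM compound for 30 min, heated in aliquots for 3 min across 48°C-58°C, pooled, and extracted in PBS with 0.5% NP-40 at 4°C, and was quantified by TMTpro 16plex LC-MS/MS with equalised channel sums. Thermal stability against control samples, from duplicates, is reported as log2 fold change.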

[2] = compound: CON(C)C(=O)N1N=C(c2cc(F)ccc2F)S[C@@]1(CCCN)c1ccccc1 [filanesib]
Summary of the method: as §1

[3] = compound: CO[C@H]1C[C@@H]2CC[C@@H](C)[C@@](O)(O2)C(=O)C(=O)N2CCCC[C@H]2C(=O)O[C@H]([C@H](C)C[C@@H]2CC[C@H](n3cnnn3)[C@H](OC)C2)CC(=O)[C@H](C)/C=C(\C)[C@@H](O)[C@@H](OC)C(=O)[C@H](C)C[C@H](C)/C=C/C=C/C=C/1C [zotarolimus]
Summary of the method: as §1

[4] = compound: COc1cc(C(=O)O)ccc1NC(=O)[C@@H]1N[C@@H](CC(C)(C)C)[C@](C#N)(c2ccc(Cl)cc2F)[C@H]1c1cccc(Cl)c1F [idasanutlin]
Summary of the method: as §1

[5] = compound: COc1cc(Nc2ncc3c(n2)-c2ccc(Cl)cc2C(c2c(F)cccc2OC)=NC3)ccc1C(=O)O [alisertib]
Summary of the method: as §1

[6] = compound: COc1cc2nc(-c3cc(F)ccc3O)nc(N[C@@H]3CNC[C@H]3C(C)(C)O)c2cc1OC
Summary of the method: as §1

[7] = compound: COc1cc2ncnc(Nc3ccc(F)c(Cl)c3)c2cc1OCCCN1CCOCC1 [gefitinib]
Summary of the method: as §1

[8] = compound: COc1cccc2cc(-c3nc([C@H]4CC[C@H](C(=O)O)CC4)n4ncnc(N)c34)[nH]c12
Summary of the method: as §1

[9] = compound: CS(=O)(=O)CCNCc1ccc(-c2ccc3ncnc(Nc4ccc(OCc5cccc(F)c5)c(Cl)c4)c3c2)o1 [lapatinib]
Summary of the method: as §1

[10] = compound: CS(=O)(=O)c1ccc(-c2cnc(N)c(C(=O)Nc3ccccc3)n2)cc1
Summary of the method: as §1

[11] = compound: C[C@@H](Oc1cc(-c2cnn(C3CCNCC3)c2)cnc1N)c1c(Cl)ccc(F)c1Cl [crizotinib]
Summary of the method: as §1

[12] = compound: C[C@@H]1COCCN1C2=NC(=NC(=C2)C3(CC3)S(=O)(=O)C)C4=C5C=CNC5=CC=C4
Summary of the method: as §1

[13] = compound: C[C@H](C1=CC=C(C=C1)C(=O)NC2=C3C=CNC3=NC=C2)N
Summary of the method: as §1

[14] = compound: C[C@H](Nc1ncnc2nc[nH]c12)c1cc2cccc(Cl)c2c(=O)n1-c1ccccc1 [duvelisib]
Summary of the method: as §1

[15] = compound: Cc1cc(Nc2cc(N3CCN(C)CC3)nc(Sc3ccc(NC(=O)C4CC4)cc3)n2)n[nH]1 [tozasertib]
Summary of the method: as §1

[16] = compound: Cc1cc(SCc2sc(-c3ccc(C(F)(F)F)cc3)nc2C)ccc1OCC(=O)O
Summary of the method: as §1

[17] = compound: Cc1ccc(-n2nc(C(C)(C)C)cc2NC(=O)Nc2ccc(OCCN3CCOCC3)c3ccccc23)cc1 [doramapimod]
Summary of the method: as §1

[18] = compound: CS(=O)(=O)N1CCN(Cc2cc3nc(-c4cccc5[nH]ncc45)nc(N4CCOCC4)c3s2)CC1 [pictilisib]
Summary of the method: as §1

[19] = compound: Cc1cc(Nc2cc(CN3CCOCC3)c3nc(C)c(Cc4ccc(Cl)cc4F)n3n2)n[nH]1 [gandotinib]
Summary of the method: as §1

[20] = compound: Cc1ccc(C(=O)N(CCCN)[C@@H](c2nc3cc(Cl)ccc3c(=O)n2Cc2ccccc2)C(C)C)cc1 [ispinesib]
Summary of the method: as §1

Chain of UniProt P49841 (P49841 whole entry, looked up): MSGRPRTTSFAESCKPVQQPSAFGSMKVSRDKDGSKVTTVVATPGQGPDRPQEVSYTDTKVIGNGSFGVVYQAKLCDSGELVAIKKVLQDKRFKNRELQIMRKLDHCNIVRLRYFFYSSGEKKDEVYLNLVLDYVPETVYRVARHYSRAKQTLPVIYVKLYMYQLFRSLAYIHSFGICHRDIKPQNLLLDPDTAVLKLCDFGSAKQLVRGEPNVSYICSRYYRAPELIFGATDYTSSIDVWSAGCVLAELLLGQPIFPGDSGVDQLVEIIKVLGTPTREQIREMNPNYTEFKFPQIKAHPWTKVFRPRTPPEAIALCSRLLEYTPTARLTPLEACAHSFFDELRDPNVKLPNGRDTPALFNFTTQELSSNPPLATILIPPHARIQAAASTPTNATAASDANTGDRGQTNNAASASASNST
Chain of UniProt Q9BYC5 (Q9BYC5 whole entry, looked up): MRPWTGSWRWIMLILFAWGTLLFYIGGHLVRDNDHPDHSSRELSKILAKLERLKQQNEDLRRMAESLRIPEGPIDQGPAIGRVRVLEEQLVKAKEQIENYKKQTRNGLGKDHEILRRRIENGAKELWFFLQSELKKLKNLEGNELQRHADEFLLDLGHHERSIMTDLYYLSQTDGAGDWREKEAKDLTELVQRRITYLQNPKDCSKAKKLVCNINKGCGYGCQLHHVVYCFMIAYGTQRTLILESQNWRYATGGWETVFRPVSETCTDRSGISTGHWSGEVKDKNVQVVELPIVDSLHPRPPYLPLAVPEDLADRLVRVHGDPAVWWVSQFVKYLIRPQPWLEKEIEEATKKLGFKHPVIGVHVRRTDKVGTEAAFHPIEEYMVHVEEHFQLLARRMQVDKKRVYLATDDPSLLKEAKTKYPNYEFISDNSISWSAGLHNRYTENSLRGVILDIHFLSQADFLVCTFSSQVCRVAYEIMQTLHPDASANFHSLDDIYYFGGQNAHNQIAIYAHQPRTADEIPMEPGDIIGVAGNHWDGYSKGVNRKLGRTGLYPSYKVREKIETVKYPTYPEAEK
Chain of UniProt O43427 (O43427 whole entry, looked up): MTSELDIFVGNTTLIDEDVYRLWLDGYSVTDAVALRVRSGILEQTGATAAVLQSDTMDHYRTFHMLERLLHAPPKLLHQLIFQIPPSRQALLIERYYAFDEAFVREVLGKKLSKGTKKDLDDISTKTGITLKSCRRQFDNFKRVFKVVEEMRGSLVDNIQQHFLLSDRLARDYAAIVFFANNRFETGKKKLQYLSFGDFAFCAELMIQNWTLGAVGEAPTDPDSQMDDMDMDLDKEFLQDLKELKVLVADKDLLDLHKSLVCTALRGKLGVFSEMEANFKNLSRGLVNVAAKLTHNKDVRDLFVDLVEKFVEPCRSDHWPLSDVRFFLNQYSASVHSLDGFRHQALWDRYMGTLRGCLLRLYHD
Chain of UniProt O14526 (O14526 whole entry, looked up): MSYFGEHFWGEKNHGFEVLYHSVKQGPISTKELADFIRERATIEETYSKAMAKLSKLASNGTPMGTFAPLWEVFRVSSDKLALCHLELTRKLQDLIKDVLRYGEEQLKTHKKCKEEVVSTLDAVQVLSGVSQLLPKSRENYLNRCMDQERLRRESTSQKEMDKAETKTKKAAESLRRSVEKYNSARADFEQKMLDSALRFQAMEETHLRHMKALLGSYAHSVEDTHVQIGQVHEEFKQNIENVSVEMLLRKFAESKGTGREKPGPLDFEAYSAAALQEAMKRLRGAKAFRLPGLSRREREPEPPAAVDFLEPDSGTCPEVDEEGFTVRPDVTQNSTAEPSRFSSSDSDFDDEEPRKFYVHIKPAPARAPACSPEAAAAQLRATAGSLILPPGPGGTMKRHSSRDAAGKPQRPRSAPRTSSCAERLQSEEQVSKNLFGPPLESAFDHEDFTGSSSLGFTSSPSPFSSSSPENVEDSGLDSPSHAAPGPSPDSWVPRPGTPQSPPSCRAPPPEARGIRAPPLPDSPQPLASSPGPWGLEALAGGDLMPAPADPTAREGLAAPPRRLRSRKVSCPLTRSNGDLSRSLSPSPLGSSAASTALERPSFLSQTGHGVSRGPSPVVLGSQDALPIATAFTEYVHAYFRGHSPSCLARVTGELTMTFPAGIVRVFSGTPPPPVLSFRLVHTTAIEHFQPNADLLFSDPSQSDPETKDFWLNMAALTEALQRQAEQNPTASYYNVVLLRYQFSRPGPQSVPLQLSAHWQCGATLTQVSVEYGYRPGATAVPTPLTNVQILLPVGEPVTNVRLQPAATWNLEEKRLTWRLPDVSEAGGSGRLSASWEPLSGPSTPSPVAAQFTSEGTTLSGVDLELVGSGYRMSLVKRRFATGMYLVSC
Chain of UniProt Q9Y613 (Q9Y613 whole entry, looked up): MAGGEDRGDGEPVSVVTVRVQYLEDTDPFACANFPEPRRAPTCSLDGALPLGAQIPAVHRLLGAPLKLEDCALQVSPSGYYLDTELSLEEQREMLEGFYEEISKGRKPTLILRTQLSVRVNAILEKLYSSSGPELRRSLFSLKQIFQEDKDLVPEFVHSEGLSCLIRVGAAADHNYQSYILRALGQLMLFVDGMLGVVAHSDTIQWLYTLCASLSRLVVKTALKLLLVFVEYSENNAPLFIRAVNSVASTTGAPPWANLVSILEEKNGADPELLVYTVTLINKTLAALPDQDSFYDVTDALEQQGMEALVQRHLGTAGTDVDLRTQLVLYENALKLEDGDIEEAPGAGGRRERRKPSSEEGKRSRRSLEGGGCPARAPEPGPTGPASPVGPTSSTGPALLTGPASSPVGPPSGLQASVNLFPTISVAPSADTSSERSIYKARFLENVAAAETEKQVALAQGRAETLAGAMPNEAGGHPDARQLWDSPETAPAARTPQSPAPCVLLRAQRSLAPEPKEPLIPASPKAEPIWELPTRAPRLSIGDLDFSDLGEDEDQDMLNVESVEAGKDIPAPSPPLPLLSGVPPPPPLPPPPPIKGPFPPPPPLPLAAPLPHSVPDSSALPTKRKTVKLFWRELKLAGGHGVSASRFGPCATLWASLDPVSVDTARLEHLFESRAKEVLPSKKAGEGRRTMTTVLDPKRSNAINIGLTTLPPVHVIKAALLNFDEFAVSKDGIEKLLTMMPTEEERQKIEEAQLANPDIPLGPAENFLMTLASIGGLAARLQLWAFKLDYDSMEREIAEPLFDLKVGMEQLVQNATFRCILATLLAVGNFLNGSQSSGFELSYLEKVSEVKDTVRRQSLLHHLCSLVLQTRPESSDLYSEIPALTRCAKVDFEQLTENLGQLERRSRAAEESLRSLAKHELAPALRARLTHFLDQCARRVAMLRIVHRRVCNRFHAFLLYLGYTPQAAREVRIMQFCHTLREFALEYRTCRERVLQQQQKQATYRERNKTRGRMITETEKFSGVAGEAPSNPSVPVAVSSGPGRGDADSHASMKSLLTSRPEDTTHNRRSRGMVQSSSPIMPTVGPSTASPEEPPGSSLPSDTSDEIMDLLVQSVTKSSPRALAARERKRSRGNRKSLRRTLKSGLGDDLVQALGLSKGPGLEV
Chain of UniProt Q9HCG7 (Q9HCG7 whole entry, looked up): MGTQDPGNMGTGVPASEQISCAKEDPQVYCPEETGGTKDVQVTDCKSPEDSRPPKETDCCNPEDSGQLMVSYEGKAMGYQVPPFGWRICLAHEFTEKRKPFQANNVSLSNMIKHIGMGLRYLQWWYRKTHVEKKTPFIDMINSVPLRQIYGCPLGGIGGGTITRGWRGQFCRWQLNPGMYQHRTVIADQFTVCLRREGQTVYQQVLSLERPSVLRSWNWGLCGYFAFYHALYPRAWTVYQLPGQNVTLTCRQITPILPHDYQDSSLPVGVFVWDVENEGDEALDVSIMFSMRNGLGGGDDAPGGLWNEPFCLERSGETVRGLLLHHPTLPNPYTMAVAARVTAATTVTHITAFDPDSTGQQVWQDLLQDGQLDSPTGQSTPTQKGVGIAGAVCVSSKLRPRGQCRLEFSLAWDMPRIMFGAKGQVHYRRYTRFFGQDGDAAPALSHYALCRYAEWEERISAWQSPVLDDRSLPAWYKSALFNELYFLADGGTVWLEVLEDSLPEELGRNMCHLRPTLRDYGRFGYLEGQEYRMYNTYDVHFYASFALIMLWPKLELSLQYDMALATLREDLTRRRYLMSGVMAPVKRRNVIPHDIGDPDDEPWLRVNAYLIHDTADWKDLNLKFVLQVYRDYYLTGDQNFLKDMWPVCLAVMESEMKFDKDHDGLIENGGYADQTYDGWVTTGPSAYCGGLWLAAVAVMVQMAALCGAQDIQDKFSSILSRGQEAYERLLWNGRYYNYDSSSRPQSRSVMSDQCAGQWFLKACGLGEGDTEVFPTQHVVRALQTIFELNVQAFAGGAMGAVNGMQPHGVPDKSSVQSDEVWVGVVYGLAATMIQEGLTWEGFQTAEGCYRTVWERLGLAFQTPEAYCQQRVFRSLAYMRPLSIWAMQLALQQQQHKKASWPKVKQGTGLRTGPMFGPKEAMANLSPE
Chain of UniProt Q00403 (Q00403 whole entry, looked up): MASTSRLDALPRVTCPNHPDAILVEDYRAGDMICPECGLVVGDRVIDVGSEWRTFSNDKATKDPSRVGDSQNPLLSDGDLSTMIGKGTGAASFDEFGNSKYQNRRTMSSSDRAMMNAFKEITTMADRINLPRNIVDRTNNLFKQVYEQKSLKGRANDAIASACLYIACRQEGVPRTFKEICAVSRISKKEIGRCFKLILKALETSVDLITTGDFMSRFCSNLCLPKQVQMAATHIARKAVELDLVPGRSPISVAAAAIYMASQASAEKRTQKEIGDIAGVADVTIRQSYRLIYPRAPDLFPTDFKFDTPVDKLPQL
Chain of UniProt Q13907 (Q13907 whole entry, looked up): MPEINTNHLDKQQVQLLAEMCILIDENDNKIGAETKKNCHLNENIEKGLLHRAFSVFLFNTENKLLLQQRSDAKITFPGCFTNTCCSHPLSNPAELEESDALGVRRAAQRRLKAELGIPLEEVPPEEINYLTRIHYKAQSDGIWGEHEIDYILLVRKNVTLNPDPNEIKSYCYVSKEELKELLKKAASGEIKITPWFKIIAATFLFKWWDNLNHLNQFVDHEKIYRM
Chain of UniProt Q01628 (Q01628 whole entry, looked up): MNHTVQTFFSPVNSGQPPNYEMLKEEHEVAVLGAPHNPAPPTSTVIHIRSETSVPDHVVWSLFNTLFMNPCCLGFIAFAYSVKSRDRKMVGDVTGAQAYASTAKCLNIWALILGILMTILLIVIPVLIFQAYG

| Target | log2 fold change [1] | log2 fold change [2] | log2 fold change [3] | log2 fold change [4] | log2 fold change [5] | log2 fold change [6] | log2 fold change [7] | log2 fold change [8] | log2 fold change [9] | log2 fold change [10] | log2 fold change [11] | log2 fold change [12] | log2 fold change [13] | log2 fold change [14] | log2 fold change [15] | log2 fold change [16] | log2 fold change [17] | log2 fold change [18] | log2 fold change [19] | log2 fold change [20] |
| --- | --- | --- | --- | --- | --- | --- | --- | --- | --- | --- | --- | --- | --- | --- | --- | --- | --- | --- | --- | --- |
| GBA2 (UniProt Q9HCG7) | -0.064 | 0.117 | 0.087 | -0.042 | 0.067 | 0.049 | 0.084 | -0.062 | 0.011 | 0.091 | 0.094 | 0.051 | 0.004 | 0.041 | -0.053 | 0.067 | 0.056 | – | – | – |
| IDI1 isoform 2 (UniProt Q13907) | -0.314 (active) | 0.026 | 0.033 | -0.006 | -0.003 | 0.007 | 0.024 | 0.039 | -0.014 | 0.052 | 0.093 | 0.062 | -0.018 | 0.069 | 0.057 | -0.028 | -0.063 | 0.089 | 0.014 | 0.045 |
| IFITM3 (UniProt Q01628) | 0.055 | 0.008 | 0.007 | 0.07 | -0.121 | -0.017 | 0.09 | 0.089 | 0.004 | -0.038 | -0.027 | 0.069 | -0.085 | 0.22 | -0.002 | -0.094 | 0.038 | – | – | 0.07 |
| FUT8 (UniProt Q9BYC5) | -0.156 | -0.043 | -0.019 | -0.066 | 0.022 | – | 0.084 | -0.03 | – | 0.018 | -0.235 | 0.077 | -0.011 | -0.007 | -0.14 | 0.178 | -0.017 | -0.032 | 0.034 | -0.148 |
| FHOD1 (UniProt Q9Y613) | -0.044 | 0.084 | 0.095 | 0.127 | -0.161 | 0.186 | -0.005 | -0.253 | 0.014 | 0.033 | -0.107 | -0.174 | 0.58 (active) | -0.121 | – | 0.085 | 0.235 | 0.01 | 0.105 | -0.193 |
| GSK3B isoform 2 (UniProt P49841) | 0.133 | -0.034 | 0.013 | -0.121 | – | 0.056 | -0.041 | 0.022 | -0.013 | 0.09 | -0.053 | -0.032 | -0.143 | -0.015 | -0.043 | 0.015 | -0.013 | 0.014 | -0.108 | 0.059 |
| FIBP (UniProt O43427) | 0.083 | -0.051 | -0.047 | 0.03 | 0.016 | 0.042 | – | -0.084 | 0.008 | 0.022 | -0.043 | 0.257 | 0.118 | 0.041 | -0.144 | 0.02 | -0.048 | 0.185 | -0.094 | -0.052 |
| FCHO1 (UniProt O14526) | 0.061 | 0.055 | 0.068 | 0.072 | -0.055 | 0.256 | 0.046 | 0.022 | -0.105 | 0.033 | -0.118 | 0.158 | 0.161 | -0.039 | 0.043 | 0.109 | -0.009 | – | – | -0.264 |
| GTF2B (UniProt Q00403) | 0.046 | -0.018 | 0.054 | -0.085 | -0.037 | -0.001 | 0.02 | -0.006 | -0.047 | -0.007 | -0.044 | 0.115 | 0.001 | 0.121 | 0.102 | 0.127 | -0.044 | -0.025 | -0.146 | -0.091 |
